Results published in the supplement of paper PMC8728848.
The full list was thinned out, with the strongest signals kept by preference.

Key:
Assay in all cases: glycan array binding signal (z-score within array); higher = stronger binding
Settings in all cases: glycan notation: IUPAC condensed, linker removed
[1] = target: Fuc(a1-2)Gal(b1-3)GalNAc(b1-3)Gal
Outline: (§1)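 Glycan array data were curated from 3228 arrays in the Consortium for Functional Glycomics database and kept only where the protein sequence was available. Glycan names were converted to IUPAC-condensed notation, and columns mapping to the same glycan were averaged. The binding signal is a within-array Z-score, averaged across arrays of the same protein sequence at different concentrations or buffers and across linkers. Negative Z-scores can be read as non-binding.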

[2] = target: Fuc(a1-2)Gal(b1-3)GlcNAc(b1-3)GalNAc
Outline: as §1

[3] = target: Fuc(a1-2)Gal(b1-4)GlcNAc(b1-3)Gal(b1-4)GlcNAc(b1-2)Man(a1-3)[Fuc(a1-2)Gal(b1-4)GlcNAc(b1-3)Gal(b1-4)GlcNAc(b1-2)Man(a1-6)]Man(b1-4)GlcNAc(b1-4)GlcNAc
Outline: as §1

[4] = target: Fuc(a1-2)Gal(b1-4)GlcNAc(b1-3)[Fuc(a1-3)[Gal(b1-4)]GlcNAc(b1-6)]Gal(b1-4)Glc
Outline: as §1

[5] = target: Fuc(a1-2)[Gal(a1-3)]Gal(b1-4)Glc
Outline: as §1

[6] = target: Fuc(a1-2)[Gal(a1-3)]Gal(b1-4)GlcNAc
Outline: as §1

[7] = target: Fuc(a1-2)[GalNAc(a1-3)]Gal(b1-4)GlcNAc(b1-6)GalNAc
Outline: as §1

[8] = target: Fuc(a1-2)[GalNAc(b1-3)]Gal
Outline: as §1

[9] = target: Fuc(a1-3)[GalNAc(b1-4)]GlcNAc
Outline: as §1

[10] = target: Gal(a1-6)Glc
Outline: as §1

[11] = target: Gal(b1-2)Gal
Outline: as §1

[12] = target: Gal(b1-3)GlcNAc(b1-3)Gal(b1-4)Glc
Outline: as §1

[13] = target: Gal(b1-3)GlcNAc(b1-3)Gal(b1-4)GlcNAc(b1-3)Gal(b1-4)GlcNAc(b1-2)[Gal(b1-3)GlcNAc(b1-3)Gal(b1-4)GlcNAc(b1-3)Gal(b1-4)GlcNAc(b1-6)]Man(a1-6)[Gal(b1-3)GlcNAc(b1-3)Gal(b1-4)GlcNAc(b1-3)Gal(b1-4)GlcNAc(b1-2)Man(a1-3)]Man(b1-4)GlcNAc(b1-4)[Fuc(a1-6)]GlcNAc
Outline: as §1

[14] = target: Gal(b1-3)GlcNAc(b1-3)Gal(b1-4)[Fuc(a1-3)]GlcNAc
Outline: as §1

[15] = target: Gal(b1-3)GlcNAc(b1-3)GalNAc
Outline: as §1

[16] = target: Gal(b1-3)[Neu5Ac(a2-6)]GalNAc
Outline: as §1

[17] = target: Gal(b1-3)[Neu5Ac(b2-6)]GalNAc
Outline: as §1

[18] = target: Gal(b1-4)GlcNAc(b1-2)Man(a1-3)Man(b1-4)GlcNAc(b1-4)GlcNAc
Outline: as §1

[19] = target: Gal(b1-4)GlcNAc(b1-2)Man(a1-6)Man(b1-4)GlcNAc(b1-4)GlcNAc
Outline: as §1

[20] = target: Gal(b1-4)GlcNAc(b1-2)[Gal(b1-4)GlcNAc(b1-4)]Man(a1-3)[Gal(b1-4)GlcNAc(b1-2)[Gal(b1-4)GlcNAc(b1-6)]Man(a1-6)]Man(b1-4)GlcNAc(b1-4)GlcNAc
Outline: as §1

[21] = target: Gal(b1-4)GlcNAc(b1-3)Gal(b1-4)GlcNAc(b1-2)Man(a1-3)[Gal(b1-4)GlcNAc(b1-3)Gal(b1-4)GlcNAc(b1-2)Man(a1-6)]Man(b1-4)GlcNAc(b1-4)GlcNAc
Outline: as §1

[22] = target: Gal(b1-4)GlcNAc(b1-3)Gal(b1-4)GlcNAc(b1-2)[Gal(b1-4)GlcNAc(b1-3)Gal(b1-4)GlcNAc(b1-6)]Man(a1-6)[Gal(b1-4)GlcNAc(b1-3)Gal(b1-4)GlcNAc(b1-2)Man(a1-3)]Man(b1-4)GlcNAc(b1-4)GlcNAc
Outline: as §1

[23] = target: Gal(b1-4)GlcNAc(b1-3)Gal(b1-4)GlcNAc(b1-3)Gal(b1-4)GlcNAc(b1-2)Man(a1-3)[Gal(b1-4)GlcNAc(b1-3)Gal(b1-4)GlcNAc(b1-3)Gal(b1-4)GlcNAc(b1-2)Man(a1-6)]Man(b1-4)GlcNAc(b1-4)[Fuc(a1-6)]GlcNAc
Outline: as §1

[24] = target: Gal(b1-4)GlcNAc(b1-3)Gal(b1-4)GlcNAc(b1-3)[Gal(b1-4)GlcNAc(b1-3)Gal(b1-4)GlcNAc(b1-6)]GalNAc
Outline: as §1

[25] = target: Gal(b1-4)GlcNAc(b1-3)[Fuc(a1-3)GlcNAc(b1-6)]Gal(b1-4)Glc
Outline: as §1

[26] = target: Gal(b1-4)GlcNAc(b1-6)[Gal(b1-3)]GalNAc
Outline: as §1

[27] = target: Gal3S(b1-4)Glc
Outline: as §1

[28] = target: Gal3S(b1-4)[Fuc(a1-3)]Glc6S
Outline: as §1

[29] = target: Gal3S(b1-4)[Fuc(a1-3)]GlcNAc6S
Outline: as §1

[30] = target: Gal3S6S(b1-4)GlcNAc
Outline: as §1

[31] = target: Gal3S6S(b1-4)GlcNAc6S
Outline: as §1

[32] = target: GalNAc(b1-3)Gal(a1-4)Gal(b1-4)GlcNAc
Outline: as §1

[33] = target: GalNAc(b1-4)GlcNAc
Outline: as §1

[34] = target: GlcNAc(a1-4)Gal(b1-4)GlcNAc
Outline: as §1

[35] = target: GlcNAc(b1-2)[GlcNAc(b1-6)]Man(a1-6)[GlcNAc(b1-4)][GlcNAc(b1-2)Man(a1-3)]Man(b1-4)GlcNAc(b1-4)GlcNAc
Outline: as §1

[36] = target: GlcNAc(b1-3)[GlcNAc(b1-4)][GlcNAc(b1-6)]GlcNAc
Outline: as §1

[37] = target: GlcNAc(b1-4)GlcNAc
Outline: as §1

[38] = target: GlcNAc(b1-4)GlcNAc(b1-4)GlcNAc(b1-4)GlcNAc(b1-4)GlcNAc(b1-4)GlcNAc
Outline: as §1

[39] = target: Man(b1-4)GlcNAc
Outline: as §1

[40] = target: Neu5Ac(a2-3)Gal(b1-3)GlcNAc(b1-2)Man
Outline: as §1

[41] = target: Neu5Ac(a2-3)Gal(b1-3)GlcNAc(b1-4)Gal(b1-4)Glc
Outline: as §1

[42] = target: Neu5Ac(a2-3)Gal(b1-3)[Fuc(a1-4)]GlcNAc
Outline: as §1

[43] = target: Neu5Ac(a2-3)Gal(b1-3)[Neu5Ac(a2-6)]GlcNAc(b1-3)[Fuc(a1-3)[Gal(b1-4)]GlcNAc(b1-6)]Gal(b1-4)Glc
Outline: as §1

[44] = target: Neu5Ac(a2-3)Gal(b1-4)GlcNAc(b1-2)[Neu5Ac(a2-3)Gal(b1-4)GlcNAc(b1-4)]Man(a1-3)[GlcNAc(b1-4)][Neu5Ac(a2-3)Gal(b1-4)GlcNAc(b1-2)[Neu5Ac(a2-3)Gal(b1-4)GlcNAc(b1-6)]Man(a1-6)]Man(b1-4)GlcNAc(b1-4)GlcNAc
Outline: as §1

[45] = target: Neu5Ac(a2-3)Gal(b1-4)[Fuc(a1-3)]GlcNAc(b1-2)Man
Outline: as §1

[46] = target: Neu5Ac(a2-6)Gal(b1-4)GlcNAc(b1-2)Man(a1-3)[Gal(b1-4)GlcNAc(b1-2)Man(a1-6)]Man(b1-4)GlcNAc(b1-4)GlcNAc
Outline: as §1

[47] = target: Neu5Ac(a2-6)Gal(b1-4)GlcNAc(b1-3)Gal(b1-4)GlcNAc(b1-3)Gal(b1-4)GlcNAc(b1-2)Man(a1-3)[Neu5Ac(a2-6)Gal(b1-4)GlcNAc(b1-3)Gal(b1-4)GlcNAc(b1-3)Gal(b1-4)GlcNAc(b1-2)Man(a1-6)]GalNAc
Outline: as §1

[48] = target: Neu5Ac(a2-6)Gal(b1-4)GlcNAc(b1-3)Gal(b1-4)GlcNAc(b1-3)GalNAc
Outline: as §1

[49] = target: Neu5Ac(b2-6)GalNAc
Outline: as §1

[50] = target: Neu5Gc(a2-3)Gal(b1-4)Glc
Outline: as §1

[51] = target: Neu5Gc(a2-3)Gal(b1-4)GlcNAc
Outline: as §1

[52] = target: Neu5Gc(b2-6)Gal(b1-4)GlcNAc
Outline: as §1

B1: SynCAM (Mus musculus) (protein)
chain: MASAVLPSGSQCAAAAAVAAAAAPPGLRLRLLLLLLSAAALIPTGDGQNLFTKDVTVIEGEVATISCQVNKSDDSVIQLLNPNRQTIYFRDFRPLKDSRFQLLNFSSSELKVSLTNVSISDEGRYFCQLYTDPPQESYTTITVLVPPRNLMIDIQKDTAVEGEEIEVNCTAMASKPATTIRWFKGNKELKGKSEVEEWSDMYTVTSQLMLKVHKEDDGVPVICQVEHPAVTGNLQTQRYLEVQYKPQVHIQMTYPLQGLTREGDAFELTCEAIGKPQPVMVTWVRVDDEMPQHAVLSGPNLFINNLNKTDNGTYRCEASNIVGKAHSDYMLYVYDPPTTIPPP
Which results are given for B1?
glycan array binding signal (z-score) [1]: 0.178; glycan array binding signal (z-score) [2]: 0.316; glycan array binding signal (z-score) [3]: 0.696; glycan array binding signal (z-score) [4]: -0.893; glycan array binding signal (z-score) [5]: -0.671; glycan array binding signal (z-score) [6]: -1.34; glycan array binding signal (z-score) [7]: -0.149; glycan array binding signal (z-score) [8]: 0.423; glycan array binding signal (z-score) [9]: 2.63; glycan array binding signal (z-score) [10]: -0.988; glycan array binding signal (z-score) [11]: 0.521; glycan array binding signal (z-score) [12]: 0.308; glycan array binding signal (z-score) [13]: 2.43; glycan array binding signal (z-score) [14]: -1.13; glycan array binding signal (z-score) [15]: 0.053; glycan array binding signal (z-score) [16]: -0.488; glycan array binding signal (z-score) [17]: -0.562; glycan array binding signal (z-score) [18]: -1.2; glycan array binding signal (z-score) [19]: -0.469; glycan array binding signal (z-score) [20]: -0.042; glycan array binding signal (z-score) [21]: 2.96; glycan array binding signal (z-score) [22]: 0.285; glycan array binding signal (z-score) [23]: 1.48; glycan array binding signal (z-score) [24]: 0.945; glycan array binding signal (z-score) [25]: 0.097; glycan array binding signal (z-score) [26]: -0.072; glycan array binding signal (z-score) [27]: 1.95; glycan array binding signal (z-score) [28]: 3.97; glycan array binding signal (z-score) [29]: 1.22; glycan array binding signal (z-score) [30]: 2.56; glycan array binding signal (z-score) [31]: 2.69; glycan array binding signal (z-score) [32]: 2.45; glycan array binding signal (z-score) [33]: 2.71; glycan array binding signal (z-score) [34]: -1.14; glycan array binding signal (z-score) [35]: -0.782; glycan array binding signal (z-score) [36]: 2.58; glycan array binding signal (z-score) [37]: -1.17; glycan array binding signal (z-score) [38]: 0.16; glycan array binding signal (z-score) [39]: -0.306; glycan array binding signal (z-score) [40]: -0.517; glycan array binding signal (z-score) [41]: -0.756; glycan array binding signal (z-score) [42]: 0.283; glycan array binding signal (z-score) [43]: -0.498; glycan array binding signal (z-score) [44]: 0.594; glycan array binding signal (z-score) [45]: 3.11; glycan array binding signal (z-score) [46]: -0.518; glycan array binding signal (z-score) [47]: 2.42; glycan array binding signal (z-score) [48]: -0.464; glycan array binding signal (z-score) [49]: -0.413; glycan array binding signal (z-score) [50]: -0.801; glycan array binding signal (z-score) [51]: -0.921; glycan array binding signal (z-score) [52]: 0.145
